Laboratory results from the supplement of paper PMC7801607.

Legend:
CHO = test: % viability of CHO cells (MTT); higher = less toxic; details: 48 h
In short: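 CHO cells were seeded at 10^6 cells/well in 200 µL and left overnight to attach. The medium was then replaced with fresh medium containing compound at 2 or 20 µM for 48 h. Survival was read colorimetrically with the tetrazolium (MTT) assay. Percent viability was expressed relative to untreated cells.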

HepG2-A16-CD81 = test: % inhibition of HepG2 viability (CellTiter-Glo); higher = more toxic; details: 5 µM;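 also: HepG2-A16-CD81 hepatoma cells plated as in the liver-stage assay but without sporozoites, with DMSO wells as negative and 25 µM puromycin as positive control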
[1] = test system: Plasmodium falciparum NF54 stage IV/V gametocytes; test: % inhibition of gametocyte viability (PrestoBlue); higher = more inhibition; details: 48 h
In short: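 Stage IV/V NF54 gametocytes (2% gametocytaemia, 5% haematocrit, 100 µL/well) were exposed to compound at 1 or 5 µM. Incubation was 48 h at 37 °C, stationary and hypoxic, followed by 10 µL PrestoBlue for 2 h. Fluorescence at 612 nm was read on 70 µL of transferred supernatant. Percent inhibition of gametocyte viability was normalised to DMSO and kill controls from a single run.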

[2] = test system: Plasmodium falciparum NF54 asexual blood stage; test: % inhibition of asexual blood stage proliferation (pLDH); higher = more inhibition; details: 72 h
In short: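 Plasmodium falciparum NF54 ring-stage cultures (1% haematocrit, 2% parasitaemia) were exposed to compound at 2 or 20 µM in 96-well plates. Incubation was 72 h at 37 °C under 4% CO2, 3% O2 and 93% N2. Survival was read colorimetrically at 620 nm with the parasite lactate dehydrogenase assay. Percent inhibition of asexual proliferation was normalised to DMSO and kill controls, and the screen was run on two separate occasions.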

[3] = test system: Plasmodium falciparum NF54 stage IV/V gametocytes; test: % inhibition of gametocyte viability (ATP bioluminescence); higher = more inhibition; details: 24 h
In short: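 In 96-well plates, compound at 1 or 5 µM was added to 30,000 density-gradient-enriched stage IV/V NF54 gametocytes per well and incubated for 24 h at 37 °C. ATP readout used the Promega BacTiter Glo bioluminescence system. Percent inhibition of gametocyte viability comes from a single run, normalised to control wells.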

[4] = test system: Plasmodium falciparum NF54 stage IV/V gametocytes; test: % inhibition of gametocyte viability (luciferase reporter); higher = more inhibition; details: 48 h
In short: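 Luminescence from 30 µL lysate combined with 30 µL Promega luciferin substrate was recorded on a GloMax-Multi+ reader using 10 s integration. The lysate came from stage IV/V NF54-Pfs16-GFP-Luc gametocytes (2% gametocytaemia, 2% haematocrit) held with compound at 1 or 5 µM for 48 h at 37 °C under stationary, hypoxic conditions. Percent inhibition was normalised against controls run once.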

Structure (SMILES) | % viability of CHO cells (CHO; 2 µM) [%] | % viability of CHO cells (CHO; 20 µM) [%] | % inhibition of HepG2 viability (HepG2-A16-CD81) [%] | % inhibition of gametocyte viability ([1]; 1 µM) [%] | % inhibition of gametocyte viability ([1]; 5 µM) [%] | % inhibition of asexual blood stage proliferation ([2]; 2 µM) [%] | % inhibition of asexual blood stage proliferation ([2]; 20 µM) [%] | % inhibition of gametocyte viability ([3]; 1 µM) [%] | % inhibition of gametocyte viability ([3]; 5 µM) [%] | % inhibition of gametocyte viability ([4]; 1 µM) [%] | % inhibition of gametocyte viability ([4]; 5 µM) [%]
COc1cc(C2C3=C(CC(C)(C)CC3=O)Nc3ccccc3N2C(C)=O)ccc1OCc1ccccc1 (configuration not stated) | 174 | 58 | 3.3 | < 0 | 13.3 | -1.82 | 14.6 | 3.07 | < 0 | < 0 | < 0
Nc1cc(-c2nc3ccccc3[nH]2)n[nH]c1=O | 70.3 | 49.8 | 2.54 | 28.3 | 78.8 | 31.5 | 79.1 | 5.5 | < 0 | 1.36 | < 0
CC(=N)N1CC[C@H](SC2=C(C(=O)O)N3C(=O)[C@@H]([C@@H](C)O)[C@H]3C2)C1 | 85.2 | 33.9 | -4.07 | < 0 | < 0 | 5.77 | 14.6 | < 0 | < 0 | < 0 | 0.678
Clc1ccc(COC(Cn2ccnc2)c2ccc(Cl)cc2Cl)c(Cl)c1 (configuration not stated) | 89.6 | 135 | 4.88 | 10.1 | < 0 | 48.6 | 73.4 | < 0 | 20.2 | < 0 | 22.3
COc1ccc2nc(-c3ccccc3)cc(O)c2c1 | 85.4 | 80.2 | 6.13 | < 0 | 7.99 | 66.9 | 94.3 | 29.5 | 13.5 | < 0 | 8.89
NC(=O)c1cnccn1 | 96 | 75.7 | -2.12 | 9.19 | 38.1 | 38.1 | 70.3 | < 0 | < 0 | < 0 | 14.8
CC(C)Nc1ncnc2c1cnn2-c1ccc(Cl)cc1 | 89.8 | 122 | 13.3 | 17.9 | 15.6 | 18.3 | 69.3 | < 0 | < 0 | < 0 | 62.4
FC(F)(F)c1cc(C(F)(F)F)c2ccc3nc(-c4nnco4)cn3c2n1 | 93.3 | 124 | 8.21 | 17.1 | 21.3 | 19.6 | 26.8 | < 0 | < 0 | 1.44 | 18
O=C(Nc1nnc(-c2ccccc2)o1)c1ccc(F)cc1 | 88.3 | 114 | 8.93 | 8.12 | < 0 | 52.8 | 61.2 | < 0 | < 0 | < 0 | < 0
CCNC(=O)Nc1cc(-c2ccccc2)c(-c2cncc(C(=O)O)c2)cn1 | 109 | 94 | -1.59 | 19.7 | 30.2 | -11.2 | -0.305 | < 0 | < 0 | < 0 | < 0
CCCCCCCc1[nH]c2ccccc2c(=O)c1O | 96.8 | 107 | 24.8 | < 0 | < 0 | 22.4 | 83.6 | < 0 | < 0 | < 0 | < 0
OB1OCc2cc(Cl)ccc21 | 90.1 | 100 | -4.78 | < 0 | < 0 | 2.76 | -5.4 | < 0 | < 0 | < 0 | < 0
CC(=O)NC[C@H]1CN(c2ccc(N3CCSCC3)c(F)c2)C(=O)O1 | 105 | 91.5 | 4.22 | < 0 | < 0 | 37.1 | 49.9 | < 0 | < 0 | < 0 | < 0
COc1cc(C)c2c(Oc3cccc(C(F)(F)F)c3)c(OC)cc(NC(C)CCCN)c2n1 (configuration not stated) | 95.6 | -0.735 | 3.86 | 47.9 | 71.7 | 56.5 | 92.1 | < 0 | 70 | < 0 | 79.6
c1ccc(-c2nnc3c4ccccc4c(N4CCNCC4)nn23)cc1 | 101 | 91.4 | 10.4 | 27.8 | 50.3 | 3.14 | 69.2 | < 0 | 0.889 | < 0 | 11.9
Fc1ccc(-n2cc(Cn3c(-c4cccc(F)c4)nc4ccccc43)nn2)cc1 | 86.4 | 78.7 | -1.61 | < 0 | 43.7 | 9.59 | 83.1 | < 0 | < 0 | < 0 | < 0
O=C(Nc1nnc(-c2ccc(Cl)cc2)o1)c1ccc(F)cc1 | 94.3 | 106 | -1.68 | < 0 | 0.779 | 23.1 | -13.5 | < 0 | < 0 | < 0 | 1.27
CC1(C)Cc2c(C#N)c(SCCc3ccccc3)nc(N3CCOCC3)c2CO1 | 112 | 112 | -1.4 | 9.17 | 45.1 | 17.3 | 89.2 | < 0 | < 0 | < 0 | 3.41
O=C(NNC(=S)Nc1ccc(Cl)cc1)c1ccncc1 | 116 | 76.6 | 4.57 | 6.58 | < 0 | 3.73 | -4.99 | < 0 | < 0 | < 0 | < 0
Cc1cccc(CC(=O)N[C@H]2CCOC2=O)c1 | 95.4 | 98.6 | 5.04 | < 0 | 21.6 | 35.3 | 53.6 | < 0 | < 0 | < 0 | 5.44

Structure (SMILES) | % viability of CHO cells (CHO; 2 µM) [%] | % viability of CHO cells (CHO; 20 µM) [%] | % inhibition of HepG2 viability (HepG2-A16-CD81) [%] | % inhibition of gametocyte viability ([1]; 1 µM) [%] | % inhibition of gametocyte viability ([1]; 5 µM) [%] | % inhibition of asexual blood stage proliferation ([2]; 2 µM) [%] | % inhibition of asexual blood stage proliferation ([2]; 20 µM) [%] | % inhibition of gametocyte viability ([3]; 1 µM) [%] | % inhibition of gametocyte viability ([3]; 5 µM) [%] | % inhibition of gametocyte viability ([4]; 1 µM) [%] | % inhibition of gametocyte viability ([4]; 5 µM) [%]
NC(=O)c1[nH]c2ccc(S(N)(=O)=O)cc2c1-c1ccccc1 | 93.5 | 98.8 | 8.64 | < 0 | 19.1 | 16.9 | 72.7 | < 0 | < 0 | 11.7 | < 0
CCOc1ccc(/C=N/NC(=O)C2CC2c2ccc(C(C)(C)C)cc2)cc1OCC (configuration not stated) | 96.4 | 63.6 | -8.74 | < 0 | 1.6 | 18.7 | 37.8 | < 0 | < 0 | 17.9 | < 0
CC(C)(C)c1cccc(-c2nc3cc(C(=N)N)ccc3[nH]2)c1O | 98.4 | 106 | -1.3 | < 0 | 41.8 | 21.4 | 79.9 | 0.668 | 3.93 | < 0 | 14.8
CS(=O)(=O)c1ccc(Oc2ccc(Cl)cc2)cc1 | 98.9 | 121 | -1.85 | 21.5 | 13.8 | 28.1 | 69.1 | < 0 | < 0 | < 0 | < 0
NS(=O)(=O)c1ccc(NC(=O)NC(c2ccccc2)c2ccccc2)cc1 | 258 | 58.6 | 4.57 | < 0 | 7.57 | 3.15 | 82.5 | < 0 | < 0 | < 0 | < 0
C[C@@H]1O[C@@H]1P(=O)(O)O | 107 | 72.6 | -3.69 | < 0 | 36.1 | -0.28 | 11.5 | < 0 | < 0 | < 0 | 4.89
N#C/C(=C1/SC[C@H](c2ccc(Cl)cc2Cl)S1)n1ccnc1 | 113 | 118 | 10 | 11.8 | 16.4 | 48.7 | 22.8 | < 0 | < 0 | < 0 | 1.63
CC(=O)N1c2ccccc2NC2=C(C(=O)CC(C)(C)C2)C1c1ccc(OCc2ccccc2)cc1 (configuration not stated) | 119 | 85.5 | -5.09 | 27.1 | 24.2 | -13.1 | 76.9 | 1.11 | 3.14 | 9.92 | < 0
Cc1ccc(NC(=O)c2cc(Cl)ccc2O)cc1 | 101 | -0.714 | 29.4 | < 0 | < 0 | 57.7 | 98.8 | < 0 | < 0 | 5.12 | 4.7
CC#C[C@]1(O)CC[C@H]2[C@@H]3CCC4=CC(=O)CCC4=C3[C@@H](c3ccc(N(C)C)cc3)C[C@@]21C | 89.5 | 130 | 0.01 | < 0 | < 0 | 15.1 | 53.8 | < 0 | < 0 | 2.32 | < 0
Clc1ccc(Cn2c(CN3CCCC3)nc3ccccc32)cc1 | 97.8 | 91.5 | 2.06 | 23.6 | 61 | 11.9 | 69 | 10.2 | 57.1 | 1.55 | < 0
N=c1n(CCN2CCCCC2)c2ccccc2n1CC(O)COc1ccc(Cl)cc1Cl (configuration not stated) | 82.7 | -3.8 | 5.14 | 38.8 | 66 | 76.8 | 85.7 | 85.7 | 88.1 | 40.7 | 97
COc1ccc2cc3[n+](cc2c1OCCN(CCn1cncn1)Cc1ccc(F)cc1F)CCc1cc2c(cc1-3)OCO2 | 89.4 | 74.2 | 22.1 | < 0 | < 0 | 78.3 | 84.3 | < 0 | 30.9 | < 0 | 10.3
Cc1ccccc1NC(=O)Nc1cccc([N+](=O)[O-])c1 | 121 | 111 | 8.58 | < 0 | 2.93 | 3.72 | 73.7 | 6.45 | < 0 | 3.59 | < 0
Nc1nc2c(ncn2/C=C2/CC2(CO)CO)c(=O)[nH]1 | 102 | 5.45 | -5.92 | 10.2 | 7.42 | 6.02 | 5.03 | < 0 | < 0 | < 0 | 1.19
Nc1nc(C(F)(F)F)cc2c1[nH]c(=O)n2Cc1ccccc1 | 89.2 | 102 | 8.47 | 2.55 | 20.9 | 2.26 | 35 | < 0 | < 0 | 18.1 | < 0
CCOC(=O)/C=C/[C@H](C[C@@H]1CCNC1=O)NC(=O)[C@@H](CC(=O)[C@@H](NC(=O)c1cc(C)on1)C(C)C)Cc1ccc(F)cc1 | 124 | 129 | 2.38 | 27.5 | 17.3 | 16.3 | 53.7 | 4.33 | < 0 | 1.29 | 10.2
CC(Oc1ccc(Cl)cc1Cl)C(=O)NCc1ccc2c(c1)OCO2 (configuration not stated) | – | – | – | < 0 | 35.3 | -4.14 | -3.59 | < 0 | < 0 | < 0 | < 0
O=C(/C=C\n1cnc(-c2cc(C(F)(F)F)cc(C(F)(F)F)c2)n1)NNc1ccccn1 | 117 | 91.3 | 31.8 | 10.8 | < 0 | 13.9 | 40 | < 0 | < 0 | 13.4 | < 0
CC(C)c1cc2c(cc1S(=O)(=O)O)[C@@]1(C)CCC[C@@](C)(C(=O)O)[C@@H]1CC2 | 93.3 | 109 | 3.51 | 43.4 | 12.4 | 26 | 89 | < 0 | < 0 | < 0 | < 0
